Inconclusive results are not listed. Active and inactive are the calls of the source. Calls follow the shape of the dose curve; as a rule, active = well fitted activation curve with a large enough effect; inconclusive = small, poorly fitted or top-dose-only effect; inactive = no such curve, though single readings can be large or run the other way.
Molecular target: Cellular tumor antigen p53 (Homo sapiens) (UniProt P04637)
Experiment: Confirmatory qHTS for small molecule compounds that upregulate eGFP-tagged delta133p53alpha (in C-terminal) cells.
Conditions: delta133p53alpha-eGFP (C-terminal) reporter cells, GFP fluorescence upregulation; series mostly up to 57.5 µM
Summary of the method: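 Readout: cellular GFP fluorescence […] with Hoechst nuclear counterstain, by laser scanning cytometry of fixed cells. Cells were doxycycline-induced (100 ng/ml, 24 h) NCI-H358 delta133p53alpha-eGFP, treated with compound titrations for 24 h, 37C.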

Sequence of Cellular tumor antigen p53 (Homo sapiens) (P04637 whole entry, looked up): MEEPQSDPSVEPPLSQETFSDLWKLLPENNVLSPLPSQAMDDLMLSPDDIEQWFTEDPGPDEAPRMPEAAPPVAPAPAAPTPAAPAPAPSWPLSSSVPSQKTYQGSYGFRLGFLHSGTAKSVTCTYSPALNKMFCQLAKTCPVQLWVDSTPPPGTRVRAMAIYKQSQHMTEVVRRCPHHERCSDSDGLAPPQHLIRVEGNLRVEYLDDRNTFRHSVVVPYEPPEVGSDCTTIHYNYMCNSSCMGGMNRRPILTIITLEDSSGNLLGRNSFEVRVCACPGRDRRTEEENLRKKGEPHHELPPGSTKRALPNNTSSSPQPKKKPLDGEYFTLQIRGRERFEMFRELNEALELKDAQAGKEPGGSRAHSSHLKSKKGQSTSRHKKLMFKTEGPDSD

Potency, active:
O=C1NC(=O)c2cc(Nc3ccccc3)c(Nc3ccccc3)cc21 9.68 µM
Brc1c(Br)c(Br)c2[nH]cnc2c1Br 21.7 µM
CC12C(=O)OC(=O)C1(C)C1CCC2O1 (stereo unspecified) 4.85 µM
COc1cc(/C=C(\C#N)C(=O)c2ccc(O)c(O)c2)cc(I)c1O 12.2 µM
CC[n+]1c(/C=C/C=C2/N(C)c3ccccc3C2(C)C)sc2ccccc21 12.2 µM
O=C(N[C@@H](Cc1ccccc1)C(=O)CCl)OCc1ccccc1 3.85 µM
COC(=O)[C@H]1[C@H]2C[C@@H]3c4[nH]c5cc(OC)ccc5c4CCN3C[C@H]2C[C@@H](OC(=O)c2cc(OC)c(OC)c(OC)c2)[C@@H]1OC 30.6 µM
CCN(CC)CCCC(C)Nc1c2ccc(Cl)cc2nc2ccc(OC)cc12 (stereo unspecified) 8.63 µM
CC(C)(C)c1ccc(S(=O)(=O)/C=C/C#N)cc1 13.7 µM

Potency, inactive:
CCCCS(=N)(=O)CCC(N)C(=O)O (stereo unspecified)
CC(C)(C(=O)O)c1ccc(C(O)CCCN2CCC(C(O)(c3ccccc3)c3ccccc3)CC2)cc1 (stereo unspecified)
CC(=O)SC1CC2=CC(=O)CC[C@]2(C)C2CC[C@@]3(C)C(CC[C@@]34CCC(=O)O4)C12 (stereo partly specified)
C[C@]12CC[C@@H]3c4ccc(O)cc4C[C@@H](CCCCCCCCCS(=O)CCCC(F)(F)C(F)(F)F)[C@H]3[C@@H]1CC[C@@H]2O (stereo partly specified)
Cn1c(=O)c2[nH]c(-c3ccccc3)nc2n(C)c1=O
CCOC(=O)Nc1ccc(NCc2ccc(F)cc2)nc1N
O=C1N(c2ccccc2)c2ccccc2C1(Cc1ccncc1)Cc1ccncc1
CCCCCCCCCCCCCCCCCCOC[C@H](COP(=O)([O-])OCC[N+](C)(C)C)OC
CCCC(=O)NCCc1c2n(c3ccc(OC)cc13)CCCc1ccccc1-2
CC(=O)N[C@@H](CS)C(=O)O
N=c1ccn2c(n1)O[C@H]1[C@H](O)[C@@H](CO)O[C@H]12
CN(C)C(=O)C(CCN1CCC(O)(c2ccc(Cl)cc2)CC1)(c1ccccc1)c1ccccc1

— PubChem BioAssay AID2060323 (National Center for Advancing Translational Sciences (NCATS), 2025)
